# hgDAF-12 ag: H. glycines DAF-12 receptor agonists, primary screen, cell-based, luminescence, HEK293, GAL4 fusion, UAS-luciferase | hit rate 1.8% among 370,000 | HEK293 GAL4-hgDAF12 UAS-luciferase reporter, agonist luminescence; normalized to butyrate control | AID 687014, 2013 | activation, % at 6.8 µM;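 active = activation above a cutoff set at the mean of all screened compounds plus 3 SD, cut at about 10% in these data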;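 also: 0% = DMSO wells and 100% = sodium butyrate wells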
# hcDAF12 agonist: H. contortus DAF-12 nuclear receptor activators, primary screen, cell-based, luminescence, HEK293, lit1-tk-luc reporter; activation, % at 6.8 µM; hit rate 1.4% among 370,000; HEK293 hcDAF-12 lit1-tk-luc reporter; 0% DMSO, 100% Δ7-dafachronic acid;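 active = activation above the mean of all tested compounds plus 3 SD, cut at about 5.5% in these data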;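 also: 100% = response to 3 µM Δ7-dafachronic acid high control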
# ssDAF12 agonist: S. stercoralis DAF-12 nuclear receptor activators, primary screen, cell-based, luminescence, HEK293, GRIP1 co-expression, lit1-tk-luc; Nuclear hormone receptor DAF-12 (Strongyloides stercoralis); HEK293 ssDAF-12/GRIP1 lit1-tk-luc reporter; % of 3 µM dafachronic acid response; activation, % at 6.8 µM; hit rate 1% among 370,000;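 active = activation above the mean over all tested compounds plus 3 SD, cut at about 0.9% in these data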;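 also: 0% = DMSO-only wells and 100% = 3 µM delta7-dafachronic acid wells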
# NF-kB expr up: activators of NF-kB expression in neurons, primary screen, cell-based, HTS | human neuronal cells, NF-kB reporter expression; active compounds read high | fold change at 12.5 µM | hit rate 1.6% among 190,000; in the data active = fold change above about 3.3
# APP 5'UTR act: activators of APP 5'UTR luciferase reporter, primary screen, SH-SY5Y cells | hit rate 1% among 190,000 | activation, % at 2 µM | SH-SY5Y APP 5'UTR luciferase reporter, luminescence; zero percent = DMSO vehicle wells;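 active = activation above a set limit, based on mean plus 3 SD of controls, cut at about 140% in these data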
# An asterisk follows results filed as active; x = no result given. Only some compounds are listed: those with a hit (about 3.4% of all), similar ones and a draw of the others.
SMILES,hgDAF-12 ag,hcDAF12 agonist,ssDAF12 agonist,NF-kB expr up,APP 5'UTR act
O=c1c2ccccc2oc2ccc(NCCCn3ccnc3)cc12,11*,5,1.8*,x,x
CC(C)C(=O)Nc1ccc(-c2nc3ncccc3o2)cc1,9,3,1,x,x
CCS(=O)(=O)N1CCN(C2CCC(C)CC2)CC1 (centres undefined),2,-1,1.1*,1.1,4
COc1cccc(C#Cc2c(CO)[nH]c3ccccc23)c1,1,6.2*,1,x,x
CCCc1ccc(-c2ccc(/C=C/C(=O)O)cc2)nc1,-21,-9,-3,3.1,-46
COc1ccccc1NC(=O)OCCCN1CCC2(CCC(C)CC2)C1=O (centres undefined),0,0,-2,x,x
COC(=O)[C@]12C[C@H](CC(=O)N3CCN(C(=O)c4ccco4)CC3)C(=O)N(Cc3ccc(Cl)cc3Cl)C1=C[C@H](C(C)(C)C)O[C@@H]2C,-2,-1,-1,x,x
O=C(NNC(=O)c1cccs1)c1cccc(F)c1,-2,2,1.3*,x,x
CC(C)c1ccc(NC(=O)O[C@@H]2CC[C@@]34CCCN3C(=O)CCC[C@H]4C2)cc1,1,-2,-2,x,x
Cc1ccccc1/C=C/c1nc2ccccc2c(=O)[nH]1,11*,4,0,x,x
Cc1n(CC(=O)c2ccc(F)cc2)c2ccccc2[n+]1C,1,2,-1,1.1,-7
CCOc1ccc(C(=O)Nc2cccc(C(=O)O)c2)cc1Cl,7,4,0,6.2*,76
c1ccc(C2=NNC(=NC3CC3)SC2)cc1,12*,5,1,2.2,22
COc1ccccc1CN1CCc2c([nH]c3ccccc23)C1,-1,3,-1,x,x
C=CCn1c(C)cc(C2=NNC(=Nc3ccc(C)cc3)SC2)c1C,-1,2,0,0.92,14
Cc1cc(/C=C(\C#N)C(=O)NC2CC2)c(C)[nH]1,12*,0,0,2.3,39
O=C(Nc1c(-c2ccc(F)cc2)nc2ncccn12)c1ccc(F)cc1,-2,-2,-1,x,x
O=c1c2cc3cc(Cl)ccc3nc2ncn1Cc1ccc(Oc2ccccc2)cc1,-1,5.9*,-1,x,x
CCC(=O)Nc1cccc(C(=O)/C=C/c2ccc(F)cc2)c1,0,-3,-3,3.8*,22
CCc1ccc(O)c(-c2cc(C(=O)Nc3cccnc3)[nH]n2)c1,12*,1,0,x,x
COCCn1c(SCC(=O)Nc2cccc(NC(C)=O)c2)nc2c([nH]c3ccccc32)c1=O,-3,1,0,x,x
Cc1ccc(S(=O)(=O)NC(=NC(Cc2ccccc2)C(=O)O)c2ccccc2)cc1 (centres undefined),4,1,-1,x,x
OC(c1cccs1)(c1cccs1)C1C[N+]2(CF)CCC1CC2 (centres undefined),0,5.8*,-1,1.1,2
Cc1ccc(NCCC(=O)c2cccs2)cc1Cl,12*,4,0,2,-5
O=C(CCCCCN1C(=O)C2C3C=CC(C3)C2C1=O)N1CCN(c2ncccn2)CC1 (centres undefined),-2,-2,-1,x,x
SMILES,hgDAF-12 ag,hcDAF12 agonist,ssDAF12 agonist,NF-kB expr up,APP 5'UTR act
Cc1ccc(CNC(=O)Nc2ccc(C)cc2)cc1,4,1,0,x,7
CCn1c(=O)n(CC(=O)N2CCN(c3ccc(F)cc3)CC2)c(=O)c2ccccc21,0,-1,-1,x,x
CCOC(=O)[C@@]12CCCC=C1N(CCc1ccc(Cl)cc1)C(=O)[C@H]2CC(=O)N1CCSCC1,-3,-5,-1,x,x
Fc1cccc(Cl)c1CN1CCN(c2ncc(Cc3ccccc3)cn2)CC1,-1,2,-2,x,x
Cc1csc(NC(=O)c2ccc[nH]c2=O)n1,11*,1,-1,x,x
CC1(C)CC(=O)/C(=N/Nc2ccc(Cl)cc2)CO1,11*,1,-1,x,x
CCOC(=O)c1cc(C(=O)Nc2ccccc2F)nn1C,13*,5,0,5.9*,11
Clc1ccc2[nH]c(-c3ccccc3)cc2c1,9,2,0,3.9*,119
Cc1cccc(OCCNC(=O)c2cncc(Br)c2)c1,2,0,3.3*,1.2,-2
O=C(CN1CCOc2ccccc21)NCc1ccccc1,1,5.8*,0,1.3,-30
c1ccc2c(Nc3nnc(-c4ccncc4)s3)cccc2c1,10*,2,0,1.6,70
O=C(N[C@H]1C[C@@H]2O[C@@H](CO)CC[C@@H]2O[C@@H]1CCc1ccc(-c2cccnc2)cc1)c1cccc(F)c1,0,-2,-1,x,x
CCCNC(=O)C1CC(=O)N(c2ccc(OCc3ccc(F)cc3)cc2)C1 (centres undefined),13*,5.9*,0,x,x
CCOC(=O)/C=C(\C)N1N=C(c2ccccc2)CC1c1ccccc1 (centres undefined),10,6.7*,0,2.5,83
Cc1noc(/C=C/c2ccccn2)c1[N+](=O)[O-],3,-1,-2,x,x
Cc1cccc(NC(=S)NNC(=O)c2csc3c2CCCC3)c1,11*,2,0,1.9,92
Cc1ccc(-c2cc(C(=O)NN=Cc3ccc(N(C)C)cc3)[nH]n2)cc1C,4,3,-1,x,x
CCn1c2ccccc2c2cc(NC(=O)COC(=O)c3cccc(OC)c3)ccc21,1,0,-2,x,x
C=CCNC(=O)C1CC(=O)N(c2ccc(OCc3ccc(F)cc3)cc2)C1 (centres undefined),10,1,1,x,x
CCOc1ccc(C(=O)Nc2cccc(C)n2)cc1,7,5,1.1*,4.6*,144*
Cc1occc1-c1nc(-c2ccccn2)no1,11*,6.0*,1,2.5,110
O=S(=O)(c1ccc(F)cc1)N1CCN(CC2CC3C=CC2C3)CC1 (centres undefined),0,6.5*,-1,x,x
CC(C)(C)c1ccc(S(=O)(=O)N2CCC(C(=O)NCCC3=CCCCC3)CC2)cc1,3,-3,-2,x,x
CN(CCCC1CCCC1)C(=O)CCc1nnc(-c2ccccc2)o1,12*,3,0,3.3,90
CSc1nsc(SCC(=O)Nc2ccccc2C(=O)O)n1,0,3,1.1*,x,x
SMILES,hgDAF-12 ag,hcDAF12 agonist,ssDAF12 agonist,NF-kB expr up,APP 5'UTR act
Cc1cc(C)nc(N/N=C/C=C/c2ccccc2)n1,1,-2,0,1.2,24
CC(=O)c1ccc(-c2ccc(C(=O)N3CCCc4ccccc43)o2)cc1,5,-1,1.8*,1.3,31
Nc1[nH]c(C(=O)c2ccccc2)c(-c2ccc(Br)cc2)c1C(=O)N1CCN(CCO)CC1,3,0,-2,x,x
O=C(COC(=O)Cn1cnc2ccccc2c1=O)Nc1cc(Cl)ccc1[N+](=O)[O-],0,5.6*,1,1.1,1
COc1ccc(-n2c(SCC(=O)Nc3cc(C)c(NC(=O)c4ccccc4)cc3OC)nnc2-c2cccnc2)cc1,0,2,-1,x,x
COc1cc(OC)cc(C(=O)Nn2c(C)nc3ccccc3c2=O)c1,-3,-3,-1,0.49,-1

# Assay outcomes (PubChem BioAssay)
